The source of these data is PubChem BioAssay (Tox21).

Results filed as inconclusive are left out. The source made the active and inactive calls. Unless noted, calls follow the shape of the full dose curve.

Experiment [1] in a line: Nuclear factor erythroid 2-related factor 2/antioxidant responsive element (Nrf2/ARE) small molecule agonists: qHTS cell viability counter screen in human keratinocytes (AID 1919968; active = well fitted curve in the direction sought with a large enough effect in the repeat runs; an effect the other way counts as inactive or inconclusive; also: nearly all actives have a fitted effect of over 55% in size; also: potency is read from the fitted curve at half-maximal effect). The method in brief:
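Cytotoxicity was multiplexed with the Nrf2/ARE luciferase assay in the same wells. Stably transfected HaCaT keratinocytes were treated with test compounds for 23 h at 37 C. Cell viability was then measured by CellTiter-Fluor fluorescence.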
For orientation: In qHTS, concentration-response curves come from the screen itself.

A short description of experiment [2]: Nuclear factor erythroid 2-related factor 2/antioxidant responsive element (Nrf2/ARE) small molecule agonists: luciferase reporter gene qHTS assay in human keratinocytes (AID 1919969; also: nearly all actives have a fitted effect of over 35% in size; also: potency is read from the fitted curve at half-maximal effect). (In general: A reporter such as luciferase makes a cellular process visible.)
In experiment [3] the target is KiSS-1 receptor (Homo sapiens) (UniProt Q969F8). The experiment is described as follows: Human kisspeptin (KISS1R) small molecule agonists, calcium flux assay in KISS1R-HEK293 cells (AID 1920064; active = well fitted curve in the direction sought with a large enough effect in the repeat runs; an effect the other way counts as inactive or inconclusive). A digest of the protocol:
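Agonist activity is monitored as intracellular calcium rise in engineered HEK293 cells carrying human KISS1R. Cells are dye-loaded for 1 h at 37 C before compound addition, and fluorescence is recorded for 3 min.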
For orientation: Calcium assays in cells follow changes in intracellular calcium, usually with a dye or a luminescent sensor.

Experiment [4] is described as follows: G protein-coupled receptor (GPCR) small molecule agonists, calcium flux assay: HEK293 wild type cell line counter screen (AID 1920065). A digest of the protocol:
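Seed cells, incubate 18 h (37 C, 5% CO2); add calcium dye, 1 h at 37 C; pin-transfer compounds, ATP control or DMSO; read fluorescence 480/540 nm each second for 3 min.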

The nature of experiment [5]: p53 small molecule agonists, cell-based qHTS assay with human liver microsomes (AID 1963577).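 Also: p53 response element beta-lactamase reporter cells with liver microsomes plus NADPH.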 A digest of the protocol:
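With metabolic activation: human liver microsomes (0.5 mg/mL final) plus NADPH (0.5 mg/mL final) added alongside compounds to p53RE-bla cells; 16 h 37 C exposure; beta-lactamase read by LiveBLAzer fluorescence.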

A short description of experiment [6]: p53 small molecule agonists, cell-based qHTS assay with rat liver microsomes (AID 1963578). A digest of the protocol:
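Metabolic activation by rat liver microsomes and NADPH, each 0.5 mg/mL final, added right after compounds to p53RE-bla reporter cells (4,000/well, plated 5 h earlier). 16 h at 37 C, then LiveBLAzer substrate for 2 h at room temperature in the dark; fluorescence read-out.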

The nature of experiment [7]: p53 small molecule agonists, cell-based qHTS assay with rat liver microsomes: qHTS cell viability counter screen (AID 1963580). Also: nearly all actives have a fitted effect of over 45% in size. Also: potency is read from the fitted curve at half-maximal effect. The method in brief:
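After the beta-lactamase ratio was read, CellTiter-Glo was added to the same wells and luminescence measured at 30 min; cells had been treated 16 h at 37 C with compounds, rat liver microsomes and NADPH (0.5 mg/mL final each).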

Experiment [8] has as its target 5-hydroxytryptamine receptor 2A (Homo sapiens) (UniProt P28223). Nature of the experiment: 5-hydroxytryptamine receptor 2A (HTR2A) small molecule antagonists, cell-based qHTS assay (AID 1963586). Also: nearly all actives have a fitted effect of over 45% in size. Also: potency is read from the fitted curve at half-maximal effect. The method in brief: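 CHO cells stably expressing human HTR2A were plated for 18 h at 37 C, then loaded with calcium dye for 1 h. Compounds were preincubated 5 min at room temperature before DOI (4 nM solution) was added. Kinetic fluorescence was read for 3 min.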

Experiment [9] shares this target. Nature of the experiment: 5-hydroxytryptamine receptor 2A (HTR2A) small molecule agonists, cell-based qHTS assay (AID 1963587). Also: nearly all actives have a fitted effect of over 30% in size. Also: potency is read from the fitted curve at half-maximal effect. The method in brief: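 CHO cells stably expressing human HTR2A, plated 18 h, loaded with calcium dye 1 h at 37 C. Agonist mode: compounds added and intracellular calcium fluorescence recorded kinetically for 2 min at 1 sec intervals.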

In experiment [10] the target is Muscarinic acetylcholine receptor M1 (Homo sapiens) (UniProt P11229). The experiment is described as follows: Cholinergic receptor muscarinic 1 (CHRM1) small molecule agonists, cell-based qHTS assay (AID 1963589). Also: nearly all actives have a fitted effect of over 35% in size. A digest of the protocol:
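Cells were plated and incubated 18 h at 37 C/5% CO2, loaded with calcium dye for 1 h at 37 C, then treated with compounds in DMSO. Fluorescence was recorded kinetically at 1 sec intervals.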

Experiment [11] deals with Beta-2 adrenergic receptor (Homo sapiens) (UniProt P07550). The experiment is described as follows: Adrenergic beta2 receptor (ADRB2) small molecule antagonists, cell-based qHTS assay (AID 1963592). Also: nearly all actives have a fitted effect of over 50% in size. Also: potency is read from the fitted curve at half-maximal effect. The method in brief:
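Assay format: CHO-ADRB2 cells, 18-20hr seeding at 37C/5% CO2, then compound plus 1nM isoproterenol agonist mix for 0.5hr RT. Homogeneous time-resolved fluorescence cAMP detection after 1hr, expressed as 665/615 nm ratio.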

Experiment [12] shares this target. Nature of the experiment: Adrenergic beta2 receptor (ADRB2) small molecule agonists, cell-based qHTS assay (AID 1963593).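 Also: CHO cells stably overexpressing human ADRB2.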 A digest of the protocol: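 CHO cells stably over-expressing ADRB2 were plated overnight at 37C, then dosed with compounds plus a stimulation mix containing 100uM IBMX and 25uM Ro-20-1724 for 0.5hr at room temperature. cAMP was measured by HTRF competition, 1hr.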

Experiment [13] deals with D(2) dopamine receptor (Homo sapiens) (UniProt P14416). The experiment is described as follows: Dopamine D2 receptor (DRD2) small molecule agonists, cell-based qHTS assay (AID 1963594). Also: nearly all actives have a fitted effect of over 35% in size. The method in brief:
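HEK293 cells stably expressing human DRD2, pre-treated with PDE inhibitor Ro20-1724 (0.1 mM final) and compound 10 min at room temperature, then stimulated with NKH477 (200nM […]) for 30 min. cAMP read by HTRF (665/620 nm).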

The target is the same in experiment [14]. Nature of the experiment: Dopamine D2 receptor (DRD2) small molecule antagonists, cell-based qHTS assay (AID 1963595; active = well fitted inhibition curve with a large enough effect in the signal ratio in the repeat runs, with a control signal flat; the % refers to the signal ratio; also: potency is read from the fitted curve at half-maximal effect). A digest of the protocol:
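HTRF cAMP read-out at 665 and 620 nm emission (340 nm excitation). Antagonist mode: compounds were tested against 12 nM quinpirole in DRD2-HEK293 cells, with 200 nM NKH477 raising cAMP and 0.1 mM Ro20-1724 blocking its breakdown.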

Experiment [15] in a line: p53 small molecule agonists, cell-based qHTS assay with human liver microsomes: qHTS cell viability counter screen (AID 1963579). Also: nearly all actives have a fitted effect of over 45% in size. Also: potency is read from the fitted curve at half-maximal effect. A digest of the protocol: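 Metabolic activation used human liver microsomes and NADPH, both 0.5 mg/mL final, over 16 hours at 37 C on p53RE-bla cells (4,000/well). Cytotoxicity measured by CellTiter-Glo luminescence, 30 min at room temperature.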

Experiment [16] in a line: p53 small molecule agonists, cell-based qHTS assay: qHTS cell viability counter screen (AID 1963581). Also: nearly all actives have a fitted effect of over 45% in size. A digest of the protocol:
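Viability was counter-screened in parallel with the p53 agonist reporter by measuring intracellular ATP luminescence in the same HCT-116 p53RE-bla wells after 16 h compound treatment at 37 C.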

A short description of experiment [17]: p53 small molecule agonists, cell-based qHTS assay (AID 1963582; active = well fitted activation curve with a large enough effect in the signal ratio in the repeat runs, not every such curve was filed as active; the % refers to the signal ratio). The method in brief:
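Cells carrying a p53-responsive bla reporter are treated with test compounds for 16 h at 37 C; beta-lactamase activity is then detected with LiveBLAzer B/G FRET substrate after 2 h at room temperature.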

Experiment [18] in a line: cAMP Responsive Elements (CRE) small molecule agonists, cell-based qHTS assay (AID 1963590). A digest of the protocol:
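Cells carrying a CRE-driven beta-lactamase reporter (HEK 293T) are seeded, incubated overnight (18 h), and treated with test compounds for 3 h at 37 C; reporter activity is then detected with a FRET substrate after 2 h at room temperature.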

Experiment [19] can be described thus: cAMP Responsive Elements (CRE) small molecule antagonists, cell-based qHTS assay (AID 1963591; active = well fitted inhibition curve with a large enough effect in the signal ratio in the repeat runs, not every such curve was filed as active; the % refers to the signal ratio). The method in brief: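 Cells (CRE-bla HEK 293T, DMEM with 10% dialyzed FBS and 25 mM HEPES) are seeded and incubated 18 h. Compounds are added with NKH477 agonist at 0.25 uM final for 3 h, then FRET substrate for 2 h.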
The target in experiment [20] is Muscarinic acetylcholine receptor M1 (Homo sapiens) (UniProt P11229). The experiment is described as follows: Cholinergic receptor muscarinic 1 (CHRM1) small molecule antagonists, cell-based qHTS assay (AID 1963588). Also: nearly all actives have a fitted effect of over 40% in size. The method in brief: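 Compounds were tested at 15 concentrations in three independent runs. Dye-loaded CHRM1-CHO cells were exposed 5 min at room temperature before stimulation by acetylcholine added at 50nM. Intracellular calcium was read kinetically on FDSS for 3 min.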
Muscarinic acetylcholine receptor M1 (Homo sapiens), sequence (P11229 whole entry, looked up): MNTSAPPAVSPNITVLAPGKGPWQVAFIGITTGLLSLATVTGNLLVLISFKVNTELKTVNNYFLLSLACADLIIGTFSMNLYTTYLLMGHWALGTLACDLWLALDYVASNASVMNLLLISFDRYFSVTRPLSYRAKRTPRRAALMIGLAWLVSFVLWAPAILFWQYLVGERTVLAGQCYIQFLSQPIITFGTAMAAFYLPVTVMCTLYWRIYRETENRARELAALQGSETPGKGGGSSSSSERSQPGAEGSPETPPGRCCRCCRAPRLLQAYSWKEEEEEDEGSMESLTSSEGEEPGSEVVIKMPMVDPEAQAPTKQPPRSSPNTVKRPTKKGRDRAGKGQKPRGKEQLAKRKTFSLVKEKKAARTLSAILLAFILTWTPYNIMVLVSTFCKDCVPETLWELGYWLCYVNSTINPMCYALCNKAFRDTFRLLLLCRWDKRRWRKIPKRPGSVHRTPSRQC

Beta-2 adrenergic receptor (Homo sapiens), sequence (P07550 whole entry, looked up): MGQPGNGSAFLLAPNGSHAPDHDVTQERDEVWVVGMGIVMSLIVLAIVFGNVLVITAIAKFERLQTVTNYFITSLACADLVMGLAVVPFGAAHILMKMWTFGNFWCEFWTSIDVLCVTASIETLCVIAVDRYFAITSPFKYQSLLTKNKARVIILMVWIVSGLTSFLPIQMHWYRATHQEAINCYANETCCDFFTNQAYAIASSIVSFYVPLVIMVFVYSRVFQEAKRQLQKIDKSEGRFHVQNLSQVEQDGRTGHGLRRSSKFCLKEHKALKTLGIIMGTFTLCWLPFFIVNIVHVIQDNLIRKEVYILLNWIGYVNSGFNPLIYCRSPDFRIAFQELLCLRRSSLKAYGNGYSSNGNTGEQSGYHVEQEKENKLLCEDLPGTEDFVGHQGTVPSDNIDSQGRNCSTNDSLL
D(2) dopamine receptor (Homo sapiens), sequence (P14416 whole entry, looked up): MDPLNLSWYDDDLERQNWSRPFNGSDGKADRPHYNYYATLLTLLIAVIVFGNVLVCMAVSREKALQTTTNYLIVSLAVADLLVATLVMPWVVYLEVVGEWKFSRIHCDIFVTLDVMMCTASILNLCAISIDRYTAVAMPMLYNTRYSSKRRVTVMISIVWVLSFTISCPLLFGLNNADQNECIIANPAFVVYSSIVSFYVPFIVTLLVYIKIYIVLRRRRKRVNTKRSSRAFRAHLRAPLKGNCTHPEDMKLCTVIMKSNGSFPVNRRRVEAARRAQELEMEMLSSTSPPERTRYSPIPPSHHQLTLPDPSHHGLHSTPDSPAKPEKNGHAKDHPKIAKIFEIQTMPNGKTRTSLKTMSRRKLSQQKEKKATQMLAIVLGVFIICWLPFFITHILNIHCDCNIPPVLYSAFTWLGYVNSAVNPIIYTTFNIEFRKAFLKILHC
5-hydroxytryptamine receptor 2A (Homo sapiens), sequence (P28223 whole entry, looked up): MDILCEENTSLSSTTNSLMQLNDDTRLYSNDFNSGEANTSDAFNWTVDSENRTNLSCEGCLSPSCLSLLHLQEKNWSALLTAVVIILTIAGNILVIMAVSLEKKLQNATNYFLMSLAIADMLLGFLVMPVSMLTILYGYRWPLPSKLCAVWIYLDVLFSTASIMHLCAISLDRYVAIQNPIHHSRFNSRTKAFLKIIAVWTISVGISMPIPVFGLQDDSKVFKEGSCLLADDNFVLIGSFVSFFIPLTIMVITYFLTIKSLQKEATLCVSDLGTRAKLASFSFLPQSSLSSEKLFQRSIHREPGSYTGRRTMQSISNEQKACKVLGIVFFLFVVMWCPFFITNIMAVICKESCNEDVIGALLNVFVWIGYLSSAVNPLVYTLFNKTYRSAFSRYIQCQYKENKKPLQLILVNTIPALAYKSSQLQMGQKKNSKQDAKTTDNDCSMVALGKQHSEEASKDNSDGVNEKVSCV
KiSS-1 receptor (Homo sapiens), sequence (Q969F8 whole entry, looked up): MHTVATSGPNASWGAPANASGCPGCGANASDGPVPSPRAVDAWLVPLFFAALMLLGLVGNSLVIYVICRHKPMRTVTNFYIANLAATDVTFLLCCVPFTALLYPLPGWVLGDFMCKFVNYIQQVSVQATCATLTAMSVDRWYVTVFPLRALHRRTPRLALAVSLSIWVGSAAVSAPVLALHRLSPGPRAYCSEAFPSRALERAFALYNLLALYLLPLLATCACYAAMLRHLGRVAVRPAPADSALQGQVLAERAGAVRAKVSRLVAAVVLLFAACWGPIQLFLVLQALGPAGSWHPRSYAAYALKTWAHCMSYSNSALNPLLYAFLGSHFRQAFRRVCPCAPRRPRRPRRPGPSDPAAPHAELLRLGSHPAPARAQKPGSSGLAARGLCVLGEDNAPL

On to `CCCc1c(OCCCOc2ccc(OCC(=O)O)cc2)ccc(C(C)=O)c1O`, for which the Potency entry in [1], in [2], in [3], in [4], in experiment [5] and in experiment [6] was “inactive” each time. Besides, the Potency result in [8], in experiment [10], in [11], in experiment [12], in experiment [13] and in experiment [14] was “inactive” in each case. Further, the Potency in experiment [7] is 40.8 µM (active); in experiment [9] it was 54.9 µM (active).

In the case of `CC(C)C[C@H](NC(=O)CNC(=O)[C@H](Cc1ccc(O)cc1)NC(=O)[C@H](CO)NC(=O)[C@H](Cc1c[nH]c2ccccc12)NC(=O)[C@H](Cc1cnc[nH]1)NC(=O)[C@@H]1CCC(=O)N1)C(=O)N[C@@H](CCCN=C(N)N)C(=O)N1CCC[C@H]1C(=O)NCC(N)=O` (stereo in doubt), the Potency result in experiment [1], in [2], in [3], in [4], in experiment [5] and in [6] was “inactive” throughout. Moreover, the Potency result in [15], in experiment [7], in experiment [16], in [17], in experiment [18] and in experiment [19] was “inactive” in each case. The Potency result in experiment [11], in experiment [12], in experiment [13] and in experiment [14] was “inactive” each time.

Turning to `CCCCCCOc1cc(C)c(O)c(C)c1C`, the Potency in [1] is 31 µM (active); in experiment [15], 26 µM (active); in [8], 19 µM (active); in experiment [9], 39.4 µM (active). Further, the Potency result in [2], in experiment [3], in [4], in experiment [5], in experiment [6] and in experiment [17] was “inactive” in each case. Further, the Potency entry in experiment [20] and in experiment [13] was “inactive” in each case.

For `Cc1cc(O)c(C(C)C)cc1Cl`, the Potency result in experiment [1], in [2], in experiment [3], in experiment [4], in [5] and in experiment [6] was “inactive” each time. Moreover, the Potency entry in experiment [15], in [7], in experiment [16], in [17], in [8] and in experiment [9] was “inactive” throughout. Also, the Potency result in experiment [20], in [10], in [18], in [12], in experiment [13] and in experiment [14] was “inactive” each time.

Turning to `c1coc(Cn2cccc2)c1`, the Potency result in experiment [1], in experiment [2], in experiment [3], in experiment [4], in experiment [5] and in experiment [6] was “inactive” each time. Moreover, the Potency entry in experiment [15], in experiment [7], in [17], in experiment [8], in experiment [20] and in [18] was “inactive” each time. Besides, the Potency entry in experiment [19] and in experiment [14] was “inactive” in each case. The Potency in experiment [11] is 30.6 µM (active).

Take `CC(=O)S[C@@H]1CC2=CC(=O)CC[C@]2(C)[C@H]2CC[C@@]3(C)[C@@H](CC[C@@]34CCC(=O)O4)[C@H]12`: the Potency entry in experiment [1], in experiment [3], in [4], in [5], in [6] and in experiment [15] was “inactive” throughout. Moreover, the Potency result in experiment [7], in [16], in [11] and in [13] was “inactive” in each case. In addition, the Potency in experiment [2] was 24.3 µM (active).

`C[C@@H](CN(C)C)CN1c2ccccc2Sc2ccccc21`: the Potency result in [1], in [2], in [3], in experiment [4], in [5] and in experiment [6] was “inactive” each time. The Potency result in experiment [15], in experiment [7], in experiment [16], in [9], in experiment [10] and in [18] was “inactive” throughout. Moreover, the Potency entry in experiment [19] was “inactive”. Besides, the Potency in experiment [8] was 0.0041 µM (active); in [11] it was 29.8 µM (active); in experiment [14], 1.68 µM (active).

For the compound `C[C@H](CCC(=O)O)[C@H]1CC[C@H]2[C@@H]3CC[C@@H]4C[C@H](O)CC[C@]4(C)[C@H]3CC[C@]12C`, the Potency entry in [1], in [2], in experiment [3], in experiment [4], in experiment [5] and in experiment [6] was “inactive” each time. The Potency entry in experiment [15], in experiment [16], in experiment [20], in experiment [10], in experiment [19] and in experiment [11] was “inactive” in each case. Further, the Potency result in experiment [12], in experiment [13] and in experiment [14] was “inactive” throughout. For the same compound, the Potency in [9] was 24.4 µM (active).
